# Experimental data: PubChem BioAssay (EPA / NIEHS)
# The source holds several records for some structures; these can differ, active in one and inactive in another. Active and inactive are the calls of the source. How the source made its calls: active means hit-call score of the fitted dose curve at least 0.9, where 1 is the maximum; inactive means score below 0.9.
# Read-out: Lipase C (LIPC), LIPC (gene 3990)
# Assay: LTEA_HepaRG_LIPC: Life Technologies and Expression Analysis (LTEA) Assay for Lipase C (LIPC) using HepaRG (AID 2283514)
# Conditions: mRNA level, 48 h; actives raise or lower the signal
# How it was run: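 Differentiated human HepaRG cells in serum-free induction medium were exposed in duplicate for 48 h to eight concentrations (top 100 uM, half-log steps, 0.5% DMSO). LIPC mRNA was quantified by TaqMan qRT-PCR, normalized to ACTB, GAPDH and POLR2A, with bidirectional fitting versus DMSO.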
SMILES,AC50,outcome
COC(=O)N(OC)c1ccccc1COc1ccn(-c2ccc(Cl)cc2)n1,50 µM (active),–
N#CC(CCc1ccc(Cl)cc1)(Cn1cncn1)c1ccccc1 (configuration not stated),65.9 µM (active),–
CCNc1nc(Cl)nc(NC(C)C)n1,–,inactive
CCON=C(CC)C1=C(O)CC(c2c(C)cc(C)cc2C)CC1=O (configuration not stated),–,inactive
CCCCOC(=O)c1ccccc1C(=O)OCCCC,–,inactive
COc1ccc(C(c2ccc(OC)cc2)C(Cl)(Cl)Cl)cc1,85.8 µM (active),–
COC(=O)C=C(C)OP(=O)(OC)OC,–,inactive
CC(Oc1ccc(Cl)cc1Cl)C(=O)O (configuration not stated),–,inactive
Cc1ccc(-c2c(Cl)nc(C#N)n2S(=O)(=O)N(C)C)cc1,50 µM (active),–
C#CCOS(=O)OC1CCCCC1Oc1ccc(C(C)(C)C)cc1 (configuration not stated),–,inactive
CCCCC(CC)COC(=O)c1ccccc1C(=O)OCC(CC)CCCC (configuration not stated),–,inactive

# Read-out: Lipoprotein lipase (LPL), LPL (gene 4023)
# Assay: LTEA_HepaRG_LPL: Life Technologies and Expression Analysis (LTEA) Assay for Lipoprotein lipase (LPL) using HepaRG (AID 2283515)
# Conditions: mRNA level, 48 h; actives raise or lower the signal
# How it was run: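 Differentiated human HepaRG cells in serum-free induction medium were exposed in duplicate for 48 h to eight half-log concentrations (top 100 uM) in 0.5% DMSO. LPL mRNA was quantified by TaqMan qRT-PCR, normalized to ACTB, GAPDH and POLR2A.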
SMILES,outcome,AC50
CCOC(=O)C(Cl)Cc1cc(-n2nc(C)n(C(F)F)c2=O)c(F)cc1Cl (configuration not stated),inactive,–
CCc1nn(C)c(C(=O)NCc2ccc(C(C)(C)C)cc2)c1Cl,–,2.22 µM (active)
COC(=O)N(OC)c1ccccc1COc1ccn(-c2ccc(Cl)cc2)n1,inactive,–
N#CC(CCc1ccc(Cl)cc1)(Cn1cncn1)c1ccccc1 (configuration not stated),–,50 µM (active)
CNC(=O)ON=CC(C)(C)SC,inactive,–
CCNc1nc(Cl)nc(NC(C)C)n1,inactive,–
CCON=C(CC)C1=C(O)CC(c2c(C)cc(C)cc2C)CC1=O (configuration not stated),inactive,–
CCCC1COC(Cn2cncn2)(c2ccc(Cl)cc2Cl)O1 (configuration not stated),–,27.8 µM (active)
CCCCOC(=O)c1ccccc1C(=O)OCCCC,inactive,–
COC(=O)c1ccccc1C(=O)OC,inactive,–
C=CCC1=C(C)C(OC(=O)C2C(C=C(C)C)C2(C)C)CC1=O (configuration not stated),inactive,–
COP(N)(=O)SC (configuration not stated),inactive,–
O=C(O)COc1nc(Cl)c(Cl)cc1Cl,inactive,–
COc1ccc(C(c2ccc(OC)cc2)C(Cl)(Cl)Cl)cc1,–,76.6 µM (active)
COC(=O)C=C(C)OP(=O)(OC)OC,inactive,–
CCOc1cc(Oc2ccc(C(F)(F)F)cc2Cl)ccc1[N+](=O)[O-],–,21.4 µM (active)
CCOC(=O)CC(SP(=S)(OC)OC)C(=O)OCC (configuration not stated),inactive,–
CNC(=S)S,inactive,–
CCCN(CCC)c1c([N+](=O)[O-])cc(S(N)(=O)=O)cc1[N+](=O)[O-],inactive,50 µM (active)
CC(C)C1(C)N=C(c2nc3ccccc3cc2C(=O)O)NC1=O (configuration not stated),inactive,–
CC(Oc1ccc(Cl)cc1Cl)C(=O)O (configuration not stated),inactive,–
O=C(Nc1ccccc1)Nc1ccnc(Cl)c1,–,81.8 µM (active)
Cc1ccc(-c2c(Cl)nc(C#N)n2S(=O)(=O)N(C)C)cc1,inactive,–
C#CCOS(=O)OC1CCCCC1Oc1ccc(C(C)(C)C)cc1 (configuration not stated),–,28.7 µM (active)
CCCCC(CC)COC(=O)c1ccccc1C(=O)OCC(CC)CCCC (configuration not stated),inactive,–
